Experimental data from PubChem BioAssay.

Experiments:
[1] = test system: Human papillomavirus type 1a protein E7 (residues 44-93); experiment: small molecules binding HPV E7 44-93 – biochemical, small-molecule microarray, residues 44-93, 635 nm fluorescence, primary screen (AID 1108); details: fluorescence 635 nm, higher = more signal;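 also: E7 fragment applied at 1 µg/mL in TBST for 1 h at 4 C; score combines spot fluorescence with its signal to noise ratio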
[2] = hepatitis C replication reporter changes, two-sided – Huh7 cells, luciferase reporter, HCV replication inhibitor project, primary screen (AID 1109); details: Huh7 HCV replicon luciferase reporter, 48 h; higher = more signal;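 also: huh7 hepatoma cells harbouring a luciferase neomycin HCV replicon reporter; luciferase luminescence as measure of HCV replicon replication; test concentration not given here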
[3] = target: Left-right determination factor 2 (Homo sapiens) (UniProt O00292); experiment: small molecules binding LEFTY2 protein – biochemical, small-molecule microarray, 635 nm fluorescence scan, primary screen (AID 1110); details: higher = more signal
Left-right determination factor 2 (Homo sapiens), sequence (O00292 whole entry, looked up): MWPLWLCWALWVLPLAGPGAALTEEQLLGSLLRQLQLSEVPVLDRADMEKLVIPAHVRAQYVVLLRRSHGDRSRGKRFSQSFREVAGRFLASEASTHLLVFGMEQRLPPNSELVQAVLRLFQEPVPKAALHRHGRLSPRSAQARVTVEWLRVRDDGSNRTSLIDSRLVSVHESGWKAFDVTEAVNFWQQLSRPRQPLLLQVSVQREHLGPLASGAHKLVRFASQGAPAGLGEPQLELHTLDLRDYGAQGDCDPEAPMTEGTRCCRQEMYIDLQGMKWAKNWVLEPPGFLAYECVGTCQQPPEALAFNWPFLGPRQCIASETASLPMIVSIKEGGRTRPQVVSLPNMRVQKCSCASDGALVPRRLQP

[4] = target: Calmodulin-1 (Homo sapiens) (UniProt P0DP23); experiment: small molecules binding calmodulin-1 with EGTA – biochemical, small-molecule microarray, Cy5-labelled CALM1, profiling panel (AID 1111); details: Cy5-CALM1 binding fluorescence, higher = more signal;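 also: labelled calmodulin applied in Tris saline Tween buffer holding calcium plus EGTA and DTT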
[5] = target: Calmodulin-1 (Homo sapiens) (UniProt P0DP23); experiment: small molecules binding Ca-loaded calmodulin-1 – biochemical, small-molecule microarray, Cy5-labelled CALM1, plus calcium, artefact control for SMM control-protein annotation, profiling panel (AID 1112); details: Cy5-CALM1 binding fluorescence, higher = more signal;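 also: score merges spot fluorescence with signal to noise from triplicate slides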
[6] = probe aWnt5a binding to arrayed compounds – biochemical, biotinylated probe, 635/667 nm fluorescence, primary screen (AID 1113); details: small-molecule microarray, higher = more signal;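 also: score merges 667 nm fluorescence intensity with signal-to-noise per printed feature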
[7] = probe aShh binding to arrayed compounds – biochemical, biotinylated probe, 635/667 nm fluorescence, primary screen (AID 1114); details: small-molecule microarray, higher = more signal;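 also: probe is biotin-labelled aShh protein from a stem cell growth factor screen; measures binding of labelled protein to compounds printed on the slide; score merges feature fluorescence at 667 nm with signal-to-noise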
[8] = probe aNog binding to arrayed compounds – biochemical, biotinylated probe, 635/667 nm fluorescence, primary screen (AID 1115); details: small-molecule microarray, higher = more signal;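 also: probe is biotinylated aNog protein used at 0.15 µg/mL for 1 h at 4 C; z-score combines 667 nm fluorescence of each spot with its signal to noise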
[9] = target: Torsin-1A-interacting protein 1 (Homo sapiens) (UniProt Q5JTV8); experiment: compound microarray binding of lysate hLAP1 – cell lysate, small-molecule microarray, COS7 lysate, 635/667 nm fluorescence, primary screen (AID 1116); details: 635 nm fluorescence, higher = more signal
Torsin-1A-interacting protein 1 (Homo sapiens), sequence (Q5JTV8 whole entry, looked up): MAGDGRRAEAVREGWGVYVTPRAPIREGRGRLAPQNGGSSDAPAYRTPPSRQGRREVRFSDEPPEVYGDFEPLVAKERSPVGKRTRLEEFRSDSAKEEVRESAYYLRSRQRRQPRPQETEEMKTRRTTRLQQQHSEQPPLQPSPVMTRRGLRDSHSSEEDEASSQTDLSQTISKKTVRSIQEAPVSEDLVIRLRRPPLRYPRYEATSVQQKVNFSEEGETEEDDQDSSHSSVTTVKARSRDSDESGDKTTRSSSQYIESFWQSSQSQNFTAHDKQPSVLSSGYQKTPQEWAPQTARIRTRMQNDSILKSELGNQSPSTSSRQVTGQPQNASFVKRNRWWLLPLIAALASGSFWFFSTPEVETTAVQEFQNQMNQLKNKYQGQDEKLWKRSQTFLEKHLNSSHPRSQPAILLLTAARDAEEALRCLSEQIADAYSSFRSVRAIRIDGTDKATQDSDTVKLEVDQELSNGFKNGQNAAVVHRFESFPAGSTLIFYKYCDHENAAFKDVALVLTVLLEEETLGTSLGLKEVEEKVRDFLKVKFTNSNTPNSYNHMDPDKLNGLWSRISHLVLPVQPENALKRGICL

[10] = target: Alpha-bungarotoxin (Bungarus multicinctus) (UniProt P60615); experiment: compounds binding labelled alpha-BTX control protein – biochemical, small-molecule microarray, Alexa647 label, 635/667 nm fluorescence, artefact control for SMM control protein annotation, profiling panel (AID 1117); details: alpha-BTX-A647 binding fluorescence, higher = more signal
Alpha-bungarotoxin (Bungarus multicinctus), sequence (P60615 whole entry, looked up): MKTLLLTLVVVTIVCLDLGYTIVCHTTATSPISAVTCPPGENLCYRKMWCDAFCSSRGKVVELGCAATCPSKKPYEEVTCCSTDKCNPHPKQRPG

CC(CCN1CCCc2nc(C)c(C)cc21)=NOC[C@@H](C)[C@H](OCc1ccccc1)C(C)C
composite z-score [1]: -1.39
z-score [2]: -0.148
composite z-score [3]: -0.196
composite z-score [4]: -1
composite z-score [5]: -0.387
composite z-score [6]: -0.0685
composite z-score [7]: -0.138
composite z-score [8]: -0.255
composite z-score [9]: -0.187
composite z-score [10]: -1.1

COc1cccc([C@H](O)Cn2cc(-c3ccc(CON=C(C)C)cc3)nn2)c1
composite z-score [1]: -1.42
z-score [2]: -0.657
composite z-score [3]: 0.323
composite z-score [4]: -0.851
composite z-score [5]: -0.679
composite z-score [6]: 0.123
composite z-score [7]: -0.229
composite z-score [8]: -0.172
composite z-score [9]: 0.56
composite z-score [10]: -0.713

C#CCCCON=C1C[C@@H](O)[C@@H](O)[C@@H]2[C@@H]3C(=O)N(C[C@@H]4CCCO4)C(=O)[C@@H]3CC[C@@H]12
composite z-score [1]: 0.578
z-score [2]: 0.367
composite z-score [3]: 0.386
composite z-score [4]: -0.358
composite z-score [5]: -0.129
composite z-score [6]: -0.0865
composite z-score [7]: -0.153
composite z-score [8]: 0.223
composite z-score [9]: -0.0438
composite z-score [10]: 0.506

COc1ccc(COC(=O)NN=C2C[C@@H](O)[C@@H](O)[C@@H]3[C@@H]4C(=O)N(Cc5ccc6c(c5)OCO6)C(=O)[C@@H]4CC[C@H]23)cc1
composite z-score [1]: -0.433
z-score [2]: -0.191
composite z-score [3]: -0.34
composite z-score [4]: -0.704
composite z-score [5]: -0.276
composite z-score [6]: 0.0438
composite z-score [7]: 0.0121
composite z-score [8]: 0.788
composite z-score [9]: 0.0406
composite z-score [10]: 0.164

COc1cccc([C@H]2Oc3ccc(OC)cc3C(=NOCC[C@@H]3C=C[C@H](OC(C)=O)[C@@H](COC(C)=O)O3)[C@@H]2O)c1
composite z-score [1]: 0.687
z-score [2]: -0.544
composite z-score [3]: 0.492
composite z-score [4]: -0.547
composite z-score [5]: -0.314
composite z-score [6]: -0.0865
composite z-score [7]: -0.0553
composite z-score [8]: 0.197
composite z-score [9]: 0.786
composite z-score [10]: 0.635

COc1ccc(O[C@H]2C=C[C@@H](c3ccccc3)O[C@@H]2COC(=O)NCc2cccc3ccccc23)cc1
composite z-score [1]: 0.125
z-score [2]: -2.19
composite z-score [3]: -0.0808
composite z-score [4]: -0.413
composite z-score [5]: -0.329
composite z-score [6]: -0.104
composite z-score [7]: 0.23
composite z-score [8]: -0.116
composite z-score [9]: 0.469
composite z-score [10]: 0.33

COc1ccc(O[C@H]2C=C[C@@H](c3ccccc3)O[C@@H]2CO)cc1
composite z-score [1]: -0.438
z-score [2]: 0.231
composite z-score [3]: 0.213
composite z-score [4]: -0.329
composite z-score [5]: -0.643
composite z-score [6]: -0.148
composite z-score [7]: 0.0278
composite z-score [8]: 0.041
composite z-score [9]: 0.171
composite z-score [10]: 0.441

O=C1C=C[C@@H](O)[C@@H]2[C@@H]3C(=O)N(C4CCCCC4)C(=O)[C@@H]3CC[C@@H]12
composite z-score [1]: 0.502
z-score [2]: -4.18
composite z-score [3]: 0.71
composite z-score [4]: -0.0865
composite z-score [5]: -0.713
composite z-score [6]: -0.0459
composite z-score [7]: -0.0793
composite z-score [8]: -0.158
composite z-score [9]: 0.191
composite z-score [10]: 0.518

O=C1[C@H]2[C@H]3[C@H](O)[C@H](O)CC(=NO[C@@H]4O[C@H](CO)[C@@H](O)[C@H](O)[C@H]4O)[C@H]3CC[C@H]2C(=O)N1C[C@@H]1CCCO1
composite z-score [1]: -0.429
z-score [2]: -0.232
composite z-score [3]: 0.399
composite z-score [4]: -0.551
composite z-score [5]: -1.1
composite z-score [6]: -0.118
composite z-score [7]: -0.117
composite z-score [8]: -0.379
composite z-score [9]: -0.367
composite z-score [10]: -0.0473

CC(=O)OC[C@H]1O[C@@H](ON=C(C)C)[C@H](OC(C)=O)[C@@H](OC(C)=O)[C@@H]1OC(C)=O
composite z-score [1]: -2.02
z-score [2]: -0.563
composite z-score [3]: 0.207
composite z-score [4]: -0.862
composite z-score [5]: -0.678
composite z-score [6]: -0.0459
composite z-score [7]: -0.13
composite z-score [8]: -0.345
composite z-score [9]: -0.958
composite z-score [10]: -1.3

COC(=O)[C@H](C)NC(=O)CC=C[C@@H](C)[C@@H]1C=C[C@H](O)[C@@H](CO)O1
composite z-score [1]: 0.075
z-score [2]: -0.0833
composite z-score [3]: 1.14
composite z-score [4]: -0.698
composite z-score [5]: -1.35
composite z-score [6]: -0.0799
composite z-score [7]: -0.0474
composite z-score [8]: -0.0926
composite z-score [9]: 0.326
composite z-score [10]: -0.392

C=CC[C@@H]1C=C[C@H](ON=C(C)CCN2CCCc3nc(C)c(C)cc32)[C@@H](CO)O1
composite z-score [1]: 0.298
z-score [2]: -0.839
composite z-score [3]: 1.14
composite z-score [4]: -0.0351
composite z-score [5]: -1.43
composite z-score [6]: 0.264
composite z-score [7]: 0.586
composite z-score [8]: 0.525
composite z-score [9]: 1.83
composite z-score [10]: 0.366

CCOC(=O)[C@H](Cc1ccccc1)NC(=O)CCC1CC(OC(=O)NCc2cccc3ccccc23)CC2(CCCC(COC(=O)NCC3CCCCC3)O2)O1 (stereo not given in full)
composite z-score [1]: 1.33
z-score [2]: -1.48
composite z-score [3]: 0.643
composite z-score [4]: 0.297
composite z-score [5]: -0.525
composite z-score [6]: -0.0445
composite z-score [7]: 0.0596
composite z-score [8]: -0.142
composite z-score [9]: 0.128
composite z-score [10]: 0.746

CC(=O)OC[C@H]1O[C@@H](ON=C(C)CCN2CCCCc3nc(C)c(C)cc32)[C@H](OC(C)=O)[C@@H](OC(C)=O)[C@@H]1OC(C)=O
composite z-score [1]: 1.16
z-score [2]: -0.997
composite z-score [3]: 0.962
composite z-score [4]: -0.336
composite z-score [5]: -0.767
composite z-score [6]: -0.0337
composite z-score [7]: 0.0121
composite z-score [8]: -0.0129
composite z-score [9]: 0.479
composite z-score [10]: -0.546

CCOC(=O)[C@H](CC(C)C)NC(=O)CCC1CC(OC(=O)NCCc2ccc(F)cc2)CC2(CCCC(COC(=O)NCCCN3CCCC3=O)O2)O1 (stereo not given in full)
composite z-score [1]: 0.681
z-score [2]: -1.2
composite z-score [3]: 0.491
composite z-score [4]: 0.116
composite z-score [5]: -0.0004
composite z-score [6]: 0.0108
composite z-score [7]: -0.2
composite z-score [8]: -0.451
composite z-score [9]: 0.422
composite z-score [10]: 1.54

CCOC(=O)[C@H](Cc1ccccc1)NC(=O)CCC1CC(OC(=O)NCc2ccc3c(c2)OCO3)CC2(CCCC(COC(=O)NCCOC)O2)O1 (stereo not given in full)
composite z-score [1]: 1.36
z-score [2]: -1.08
composite z-score [3]: 0.545
composite z-score [4]: 0.353
composite z-score [5]: -0.194
composite z-score [6]: -0.124
composite z-score [7]: -0.153
composite z-score [8]: -0.0524
composite z-score [9]: 0.609
composite z-score [10]: 0.591

CCC1=NOC(CCC2CC(OC(=O)NCc3cccc4c3OCO4)CC3(CCCC(COC(=O)NCCc4ccc(Cl)cc4)O3)O2)C1 (stereo not given)
composite z-score [1]: 0.916
z-score [2]: -0.0374
composite z-score [3]: 0.304
composite z-score [4]: -0.257
composite z-score [5]: -0.532
composite z-score [6]: -0.142
composite z-score [7]: -0.16
composite z-score [8]: -0.402
composite z-score [9]: -0.342
composite z-score [10]: -0.148

COC(=O)[C@@H]1CC[C@H](C)[C@@H](c2ccc(Br)cc2)N1C(=O)C(F)(F)F
composite z-score [1]: -1.1
z-score [2]: -0.317
composite z-score [3]: 0.179
composite z-score [4]: -0.257
composite z-score [5]: 0.137
composite z-score [6]: -0.226
composite z-score [7]: -0.476
composite z-score [8]: -0.127
composite z-score [9]: -0.287
composite z-score [10]: 0.263

C[C@@H](c1ccccc1)N1C(=O)[C@H]2[C@H]3[C@H](O)[C@H](O)CC(=NOC[C@@H](O)COCc4ccco4)[C@H]3CC[C@H]2C1=O
composite z-score [1]: -0.788
z-score [2]: -0.978
composite z-score [3]: 0.858
composite z-score [4]: -0.858
composite z-score [5]: -1.65
composite z-score [6]: -0.196
composite z-score [7]: 0.0952
composite z-score [8]: -0.285
composite z-score [9]: -0.175
composite z-score [10]: -0.0662
